In all, about 63,000 compounds went through this assay and about 1,100 (1.7%) were called active. The sample as a whole holds a higher share of actives than the screen did. Measured potencies and affinities stand elsewhere. Unmarked numbers belong to inactive results.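 The calls were made as follows: active = compounds whose percent cytotoxicity in the single-dose primary screen, scaled between solvent and toxic-drug controls, exceeds 50; inactive = the rest.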

The text below walks through data of PubChem BioAssay AID431 (Sanford-Burnham Center for Chemical Genomics, 2006).

This test is described as follows: cytotoxicity in KRAS-transformed pancreatic duct cells, primary screen, cell-based, fluorescence, HTS (AID 431).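 Also: 0% = DMSO solvent wells and 100% = doxorubicin-treated wells.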 The conditions noted are these: HPDE-C7K KRASV12 cells, Alamar Blue viability, 48 h; at 10 µM; active compounds read high. (Alamar Blue is a resazurin reagent that responds to reducing activity.)
On to `Cc1cc(C)c2ccc(N)nc2c1O`, for which the cytotoxicity is 121% (active). As for `Cc1ccc(-c2noc(CCC(=O)N3CCCC3)n2)cc1`, the cytotoxicity was -6.9%.

As for `CCCCn1c(SCc2c(C)noc2C)nc2cc(S(N)(=O)=O)ccc21`, the cytotoxicity is 39.5%. For `O=C(CCSc1nc(-c2ccco2)cc(C(F)(F)F)n1)NCC1CCCO1` (stereo not drawn), the cytotoxicity is 3.2%.

As for `CCN(CC)c1ccc(NC(=O)c2cccc(C)c2OC)c(C)c1`, the cytotoxicity is 2.9%.

On to `CCCCOc1ccc(-c2ncc(Cl)cn2)cc1`, for which the cytotoxicity is -15%. Take `COC(=O)c1ccccc1NS(=O)(=O)c1ccc2c3c(cccc13)C(=O)N2`: the cytotoxicity was 20.3%.

As for `Cc1ccc(C2(C)NC(=O)N(CC(=O)Nc3ccc4c(c3)OCO4)C2=O)cc1` (stereo not drawn), the cytotoxicity is -4.8%.

For the molecule `C=CS(=O)(=O)c1ccc(Oc2ccc(S(=O)(=O)C=C)cc2)cc1`, the cytotoxicity was 94.8% (active).

On to `Cc1cccc(S(=O)(=O)Nc2cccc(-c3cn4ccsc4n3)c2)c1`, for which the cytotoxicity was 31.3%.

For `Cc1nc(NC2=NCN(Cc3ccc4c(c3)OCO4)CN2)nc2ccccc12`, the cytotoxicity is 15.2%. As to `Cn1nc(-c2ccc(Cl)cc2)c2cc(C(=O)NCCCN3CCOCC3)sc21`, the cytotoxicity was 9.2%. On to `CCN(C(=O)c1ccc(C(C)(C)C)cc1)c1nnc(Cn2nnc3ccccc32)s1`, for which the cytotoxicity was 88.4% (active). As to `COc1ccc(C2=NOC(Cn3c(Cc4ccc(Cl)cc4)nc4c3c(=O)n(C)c(=O)n4C)C2)cc1` (stereo not drawn), the cytotoxicity is 1.7%. Consider `CC1CCCCC1NC(=O)CN1CCN(Cc2ccccc2Cl)C1=O` (stereo not drawn), for which the cytotoxicity is -7.1%. `N#Cc1c(NC(=O)CN2CCOCC2)oc(-c2ccccc2)c1-c1ccccc1`: the cytotoxicity was 10.6%.

Turning to `CCOCCCNS(=O)(=O)c1ccc2c(c1)OCCO2`, the cytotoxicity was 11.2%.

For the molecule `CC(C)(C)C(=O)/C=C(N)/C=C/c1ccccc1`, the cytotoxicity was -7%. On to `CC1=C(C(=O)OCc2ccccc2)C(c2ccco2)C2=C(CC(C)(C)CC2=O)N1` (stereo not drawn), for which the cytotoxicity was 7.4%.

With `CCOC(=O)c1[nH]c(C)c(/C=N/O)c1C`, the cytotoxicity is 0.1%. For the molecule `Cc1sc2nc3c4ccccc4c(NCc4ccco4)nn3c(=O)c2c1C`, the cytotoxicity was 66% (active). As for `O=C(Nc1sccc1C(=O)N1CCOCC1)c1cccnc1`, the cytotoxicity was 10.9%.

As for `COc1ccc(C2c3c(-c4cc(Cl)c(C)cc4O)n[nH]c3C(=O)N2Cc2cccnc2)cc1OC` (stereo not drawn), the cytotoxicity was 14.2%. As to `COc1cccc(C=NCCNC(=O)c2nonc2N)c1O`, the cytotoxicity is -2.1%. Take `CC(C)c1ccc(NC(=O)NC2CCCCC2)cc1`: the cytotoxicity is 52.6% (active). On to `CCc1ccc(C2CC(=O)N3CN(c4ccccc4)CSC3=C2C#N)cc1` (stereo not drawn), for which the cytotoxicity was 2.4%. For the molecule `CC(=O)c1c(C)[nH]c(C)c1C(C)=O`, the cytotoxicity is -3.5%. In the case of `O=C(Nc1cccc(Cl)c1)c1ccc2c(=O)n3c(nc2c1)CCCCC3`, the cytotoxicity is 53.7% (active). The value for `COc1ccc(-c2cc(C(F)(F)F)nc(NC3CCCC3)n2)cc1OC` was 8.8%; that for `CCN(CCNC(=O)C1CCN(S(C)(=O)=O)CC1)c1ccccc1` was -4.7%. Turning to `CCOC(=O)N1CCC(NC(=O)c2csc3c2CCCC3)CC1`, the cytotoxicity was -1.5%.

On to `CCc1nnc(NC(=O)c2ccc(S(=O)(=O)N(CC)Cc3ccccc3)cc2)o1`, for which the cytotoxicity was 33%.

Take `CCOC(=O)CSC(CC)C(=O)Nc1nnc(C(C)C)s1` (stereo not drawn): the cytotoxicity is 1.3%. Regarding `COc1ccc(CCNS(=O)(=O)c2ccc3c(c2)OCCO3)cc1OC`, the cytotoxicity was -28.8%. Under `O=C(NCCCNC(=O)c1ccccn1)c1ccccn1` stands 9.7%; under `Cc1cccc2cc(C#N)c(SCCN3CCCCC3)nc12`, 57.1% (active); under `c1ccc(Cn2nnnc2CN2CCN(Cc3ccc4c(c3)OCO4)CC2)cc1`, -0.4%. Turning to `COC(=O)c1ccc(Oc2nc(C)cc(Oc3ccccc3)n2)cc1`, the cytotoxicity was -1.7%.

As to `Cc1c(C(=O)N2CCN(C)CC2)oc2c1C(=O)CC(C)(C)C2`, the cytotoxicity is -40.9%. `CCCCc1ccc(NC(=O)COCC)cc1`: the cytotoxicity is -2.8%.

In the case of `CC1CCCN(C(=O)Cn2nnc(-c3cccnc3)n2)C1` (stereo not drawn), the cytotoxicity is 1%. Under `COc1ccc(CCNS(=O)(=O)c2ccc3c(c2)CCN3C(=O)C2CC2)cc1OC` stands -6.7%; under `CN1CCN(C(=O)CSc2nc(-c3cccs3)ccc2C#N)CC1`, 15.2%; under `OC(CN1CCOCC1)CN1CCOCC1`, 13.2%. Under `CCOC(=O)CSC1=C(C#N)C(c2sccc2C)CC(=O)N1` (stereo not drawn) stands 52% (active).

Consider `Cn1c(=O)n(-c2ccccc2)c(=O)c2c3c(sc21)COC(C)(C)C3`, for which the cytotoxicity is -13.9%.

As to `Cc1[nH]n2c(=O)cc(C(C)(C)C)nc2c1-c1ccccc1`, the cytotoxicity was 81.8% (active).

For the molecule `Clc1ccc(Cc2noc(Cc3ccccc3)n2)cc1Cl`, the cytotoxicity is -5%. The value for `O=C(C1=C(O)C(=O)N(CCN2CCOCC2)C1c1ccccc1)c1cccs1` (stereo not drawn) was -12.1%; that for `CCN1C(=O)c2cccc3c(NC(=O)c4cccc(N5C(=O)CCC5=O)c4)ccc1c23` was -10.7%. For the molecule `COc1ccc(NC(=O)c2cc3n(n2)C(C(F)(F)F)CC(c2ccc4c(c2)OCO4)N3)cc1OC` (stereo not drawn), the cytotoxicity is 69.1% (active). As for `Cc1cccc(S(=O)(=O)C(C#N)c2nc3ccccc3nc2N2CC(C)OC(C)C2)c1` (stereo not drawn), the cytotoxicity is 7.7%. With `O=C(CSc1c2c(nc3ccc(Cl)cc13)CCCC2)N1CCN(C(=O)c2ccco2)CC1`, the cytotoxicity was 105% (active). For `CC(C)n1nc(C(=O)Nc2nc3ccc(S(C)(=O)=O)cc3s2)c2ccccc2c1=O`, the cytotoxicity was 53.7% (active).

Regarding `Cc1cccc(-n2c(CCCN3C(=O)c4ccccc4C3=O)nc3ccccc3c2=O)n1`, the cytotoxicity is -9.8%. Regarding `Cc1ccc(O)c(-c2cc(C(=O)Nc3ccc(S(=O)(=O)N4CC(C)OC(C)C4)cc3)[nH]n2)c1` (stereo not drawn), the cytotoxicity is -13.4%. The value for `OC(COc1ccc(Cl)cc1)CN1C2=NCCCN2c2ccccc21` (stereo not drawn) was 6.4%; that for `CCCc1nnc(NC(=O)c2c(O)c3cccc4c3n(c2=O)CC4)s1` was 43.6%. On to `N#CC1=C(N)Oc2c(ccc3cccnc23)C1c1cccnc1` (stereo not drawn), for which the cytotoxicity is 42.1%. Under `N#CCCn1c(-c2nonc2NC(=O)c2ccccc2Cl)nc2ccccc21` stands 41.9%; under `Cc1cc(O)c(-c2n[nH]c3c2C(c2cccc(O)c2)N(Cc2cccnc2)C3=O)cc1Cl` (stereo not drawn), 9.3%; under `CCOC(=O)C1=C(CSc2nc(C)cc(C)c2C#N)OC(N)=C(C#N)C1c1cccs1` (stereo not drawn), -2.2%.

`CC(=O)c1c(C)[nH]c(C(=O)OCC(=O)Nc2cc(C(F)(F)F)ccc2N2CCOCC2)c1C`: the cytotoxicity is 14.5%.

For `Cc1cc(C)cc(-n2nnc(C(=O)NCc3ccc(Cl)cc3)c2N)c1`, the cytotoxicity is 5.6%. Take `O=C(Nc1ccccc1N1CCCC1)c1ccc(Br)o1`: the cytotoxicity is -3.3%. As to `O=C(COc1cccc2cccnc12)Nc1nccs1`, the cytotoxicity was 8.2%. For `COc1ccc(C(=O)Nc2cccc(C)c2)cc1S(=O)(=O)N1CCOCC1`, the cytotoxicity was 15.9%. As for `CCOC(=O)C(C)Sc1nc(-c2cccs2)ccc1C#N` (stereo not drawn), the cytotoxicity is 59.5% (active).

Consider `COc1ccc(CNC(=O)C(C#N)c2nc3ccccc3nc2N2CCCC2)cc1` (stereo not drawn), for which the cytotoxicity is -9.7%. `COc1cc(C(=O)Nc2ccccn2)cc(OC)c1OC`: the cytotoxicity is 21.5%. Take `O=C(NCC(F)(F)F)Nc1nnc(C(F)(F)F)s1`: the cytotoxicity is 12.5%.

As to `C=Cn1c(N2CCOCC2)nc2c1c(=O)[nH]c(=O)n2C`, the cytotoxicity is -2.9%. The value for `CCOC(=O)C(C)Oc1cccc2c(=O)n(CC(=O)NCc3ccc4c(c3)OCO4)ccc12` (stereo not drawn) was 38.8%; that for `COc1ccc(N2CC(O)=C(c3nc4ccccc4s3)C2=N)cc1` was 9.4%; that for `CC1CCc2c(nc3ncnn3c2N2CCN(c3ccccc3F)CC2)C1` (stereo not drawn) was -5.6%. Regarding `CC(=O)OCCNc1cc(N2CCN(C)CC2)c2noc3c2c1C(=O)c1ccccc1-3`, the cytotoxicity was 16.8%.

For `Cc1cc(C(=O)N2CCN(c3cccc(Cl)c3)CC2)c(C)o1`, the cytotoxicity is 62.7% (active).

Regarding `COC(=O)c1ccc(C)c(NS(=O)(=O)c2ccc(NC(C)=O)cc2)c1`, the cytotoxicity was 4.5%.

On to `Cc1cc2n(n1)C(c1ccccc1)Nc1ccccc1-2` (stereo not drawn), for which the cytotoxicity was 15.3%. For `CCOC(=O)c1c(C)[nH]c(C(=O)CN2C(=O)NC(C)(c3ccc(C)cc3)C2=O)c1C` (stereo not drawn), the cytotoxicity was 29.2%. Regarding `O=C(Nc1cccc(-c2nc3ccccc3[nH]2)c1)c1ccco1`, the cytotoxicity was 9.8%. Consider `COc1cc(C(=O)N2CCN(c3cc(Cl)ccc3Cl)CC2)cc(OC)c1OC`, for which the cytotoxicity was 65.3% (active). On to `O=C(Nc1cc(C(=O)N2CCOCC2)ccc1N1CCCC1)c1cccs1`, for which the cytotoxicity was -2.1%. Take `COc1ccc(-c2nc(-c3cccs3)c(-c3cccs3)[nH]2)cc1O`: the cytotoxicity is 76.5% (active). As for `O=C(CN1CCN(c2ccc(Cl)cc2)CC1)Nc1ccc(F)c(F)c1`, the cytotoxicity was -4.6%. Take `CCOc1ccc(OCC)c(NC(=O)CN(c2ccc(C)cc2)S(=O)(=O)c2c(C)noc2C)c1`: the cytotoxicity is -6.3%. As for `Cc1ccc(SCc2nc(-c3ccccc3)no2)cc1`, the cytotoxicity is -10.8%. `COc1cc(C(=O)Nc2ccc(NC(=O)c3ccco3)nc2)cc(OC)c1OC`: the cytotoxicity is -3.4%. As to `COC(=O)c1[nH]c2ccc(C)cc2c1NS(=O)(=O)c1ccc(F)c(C)c1`, the cytotoxicity was 10.9%. The value for `CC(C)(C)OC(=O)N1CCC[C@H]1C(=O)NCC1CCC(C(=O)O)CC1` (stereo partly drawn) was 7.4%; that for `CCCCCCOC(=O)C1=C(C)NC(=O)NC1c1ccc(O)cc1` (stereo not drawn) was -1.4%. Under `COc1ccc(S(=O)(=O)N(CC(=O)N2CCN(C)CC2)C2CCCCC2)cc1OC` stands 0.2%. As for `C=CCn1c(COc2cccc3ccc(C)nc23)nnc1SCC(=O)OC`, the cytotoxicity is 6.8%. As to `Cc1ccc2[nH]c3c(N4CCOCC4)ncnc3c2c1`, the cytotoxicity is 16.2%. Take `Cc1csc2nc3ccccc3c(=O)n12`: the cytotoxicity is 2.6%. `Cc1cc(C)n(-c2nc3c(c(=O)[nH]c(=O)n3C)n2CCc2ccccc2)n1`: the cytotoxicity was 11.3%. Under `CC1CCN(S(=O)(=O)c2ccc3[nH]cc(C(=O)NCCN4CCOCC4)c(=O)c3c2)CC1` stands 57.8% (active). In the case of `COc1ccc(S(=O)(=O)C(C#N)c2nc3ccccc3nc2N2CCCC(C)C2)cc1` (stereo not drawn), the cytotoxicity is 60.2% (active).
